Results on 14 compounds are retold here after the supplement of paper PMC10127200.

Common to all, as to assay: Euclidean distance of Cell Painting phenotypic profile (signed KS, 77 features) to DMSO centroid (dimensionless distance); 5 or 10 uM (library dependent); higher = stronger phenotypic change vs DMSO (phenoactivity)
What all share (conditions): 48 h

The test system of experiment [1] is 786-O. The procedure, abridged:
(§1)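 Phenoactivity is defined as the Euclidean distance from a compound profile to the median vehicle profile. Each profile comprised 77 Harmony features, scored as signed Kolmogorov-Smirnov statistics versus same-plate vehicle wells, then plate-position corrected, correlation-weighted and replicate-averaged at the top dose. Five cancer lines and one healthy fibroblast line were exposed to library compounds for 48 h at 10 or 5 uM (0.1% DMSO final).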

The subject of experiment [2] is A549. The essentials: as §1
The subject of experiment [3] is DU145. The procedure, abridged: as §1
Experiment [4] concerns FB. The procedure, abridged: as §1
Experiment [5] deals with HEPG2. The essentials: as §1
Experiment [6] has as its system OVCAR4. The procedure, abridged: as §1

Counter-ions that a name gives are not always drawn.

On to `Cc1cn[nH]c1` [Fomepizole], for which the Euclidean distance stood at 0.803 in experiment [1]; 0.542 in experiment [2]; 1.4 in experiment [3]; 0.868 in experiment [4]; 1.97 in experiment [5]; 0.897 in experiment [6].
In the case of `O=C(O)c1cc(/N=N/c2ccc(S(=O)(=O)Nc3ccccn3)cc2)ccc1O` [Sulfasalazine], the Euclidean distance in experiment [1] turned out to be 1.02; in experiment [2], 0.839; in experiment [3], 0.638; in experiment [4], 1.14; in experiment [5], 0.963; in experiment [6] it was 0.897.
`CCCCOc1ccc(CC(=O)NO)cc1` [Bufexamac]: the Euclidean distance was found to be 1.36 in experiment [1]; 1.11 in experiment [2]; 0.87 in experiment [3]; 1.25 in experiment [4]; 0.883 in experiment [5]; 1.39 in experiment [6].
With `O=C(NOC[C@H](O)CO)c1ccc(F)c(F)c1Nc1ccc(I)cc1F`, the Euclidean distance turned out to be 3.1 in experiment [1]; 2.57 in experiment [2]; 3.66 in experiment [3]; 3.5 in experiment [4]; 2.03 in experiment [5]; 2.63 in experiment [6].
Turning to `CCCOc1ccc2[nH]c(NC(=O)OC)nc2c1` [Oxibendazole], the Euclidean distance in experiment [1] amounted to 2.66; in experiment [2], 2.7; in experiment [3] it was 3.08; in experiment [4] it was 2.55; in experiment [5] it was 1.73; in experiment [6], 2.58.
As to `CC(C)(C)[C@H]1CC[C@H](CC2=C(O)C(=O)c3ccccc3C2=O)CC1` [Buparvaquone], the Euclidean distance in experiment [1] was found to be 1.16; in experiment [2] it was 1.1; in experiment [3] it was 1.17; in experiment [4], 0.844; in experiment [5] it was 0.483; in experiment [6], 1.44.
Consider `CC[C@H](C)[C@H](NC(=O)[C@H]([C@@H](C)CC)N(C)C(C)=O)C(=O)N[C@H](C(=O)N[C@@H](CC(C)C)C(=O)[C@@]1(C)CO1)[C@@H](C)O` [Epoxomycin], for which the Euclidean distance in experiment [1] turned out to be 2.19; in experiment [2], 2.8; in experiment [3], 2.62; in experiment [4], 2.62; in experiment [5], 2.95; in experiment [6] it was 3.12.
As to `Cn1c(=O)c2c(ncn2CCO)n(C)c1=O` [Etofylline], the Euclidean distance in experiment [1] was 1.39; in experiment [2] it was 0.749; in experiment [3], 1.18; in experiment [4], 1.08; in experiment [5], 0.452; in experiment [6], 1.26.
For the compound `C=C1/C(=C\C=C2/CCC[C@]3(C)[C@@H]([C@H](C)CCCC(C)C)CC[C@@H]23)C[C@@H](O)C[C@@H]1O` [Alfacalcidol], the Euclidean distance in experiment [1] was found to be 2.68; in experiment [2], 1.49; in experiment [3], 6.28; in experiment [4], 1.73; in experiment [5] it was 0.811; in experiment [6] it was 1.5.
As for `CCOc1ccc(Cc2cc([C@@H]3O[C@H](CO)[C@@H](O)[C@H](O)[C@H]3O)ccc2Cl)cc1` [Dapagliflozin propanediol monohydrate], the Euclidean distance in experiment [1] was found to be 1.02; in experiment [2], 0.644; in experiment [3], 1.02; in experiment [4], 0.967; in experiment [5], 0.649; in experiment [6], 0.832.
Consider `COc1cc(Cc2cnc(N)nc2N)cc(OC)c1OC` [Trimethoprim], for which the Euclidean distance in experiment [1] was 1.42; in experiment [2], 0.849; in experiment [3] it was 0.917; in experiment [4] it was 1.39; in experiment [5] it was 0.86; in experiment [6] it was 1.12.
For the compound `Cc1c(-c2ccnn2C)cc(C(=O)NCc2ccc(S(C)(=O)=O)cn2)c(=O)n1-c1cccc(C(F)(F)F)c1` [Alvelestat (AZD9668)], the Euclidean distance came out at 1.01 in experiment [1]; 1.73 in experiment [2]; 1.04 in experiment [3]; 1.06 in experiment [4]; 0.869 in experiment [5]; 0.81 in experiment [6].
For the compound `O=C(N[C@H](CO)[C@H](O)c1ccc([N+](=O)[O-])cc1)C(Cl)Cl` [Chloramphenicol], the Euclidean distance in experiment [1] came out at 1.22; in experiment [2] it was 1; in experiment [3], 1.35; in experiment [4] it was 0.994; in experiment [5], 0.584; in experiment [6], 1.3.
`CCCCNc1ccc(C(=O)OCCN(C)C)cc1` [Tetracaine HCl]: the Euclidean distance in experiment [1] worked out at 0.993; in experiment [2] it was 0.918; in experiment [3], 0.964; in experiment [4], 1.06; in experiment [5], 0.941; in experiment [6], 1.79.
